# Rows were chosen to be rich in hits. Some 3.3% of all compounds tested hit in one or more screens of this group.
# Sm TGR block – blocks Schistosoma mansoni thioredoxin glutathione reductase. Q962Y6. purified TGR, DTNB reduction, TNB absorbance 405 nm. Potency, µM (series often up to 114 µM), hits mostly inhibitors. 3% of 360,000 active; also: nearly all actives have a fitted effect of over 60% in size
#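 Kinetic colorimetric format: TGR-catalysed, NADPH-driven DTNB reduction monitored via TNB absorbance. Enzyme dispensed at 20 nM; compound exposure 15 min at room temperature before reaction start.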
# AmpC inh no detg – AmpC beta-lactamase inhibition without detergent | AID 485341 | Potency, µM (series often up to 57.1 µM), most hits filed as inhibitors | 0.52% of 330,000 active | AmpC nitrocefin hydrolysis, absorbance 480 nm, 0.0001% Triton | P00811; also: nearly all actives have a fitted effect of over 20% in size
# Target sequence (P00811 whole entry, looked up): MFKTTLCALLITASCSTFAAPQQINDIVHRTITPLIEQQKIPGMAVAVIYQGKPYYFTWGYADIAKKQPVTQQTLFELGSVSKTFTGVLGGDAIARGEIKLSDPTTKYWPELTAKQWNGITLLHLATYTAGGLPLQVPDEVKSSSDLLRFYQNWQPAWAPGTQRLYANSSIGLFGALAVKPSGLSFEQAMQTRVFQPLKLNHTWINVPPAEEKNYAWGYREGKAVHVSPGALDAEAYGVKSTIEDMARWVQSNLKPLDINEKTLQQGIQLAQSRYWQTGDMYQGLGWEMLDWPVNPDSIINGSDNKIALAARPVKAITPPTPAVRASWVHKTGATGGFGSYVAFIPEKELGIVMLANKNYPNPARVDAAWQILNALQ
#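 20 mM phosphate pH 7.0 + 0.01% (detergent screen) or 0.0001% Triton X-100; 5.3 nM AmpC reagent; cpd preinc 15 min RT; nitrocefin (800 uM stock) to start; A480 q20 s × 4 min; Activity was normalised to no-enzyme and no-compound control wells.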
# AmpC detergent – AmpC beta-lactamase inhibition with detergent present | AmpC hydrolysis of nitrocefin, absorbance 480 nm, 0.01% Triton | 0.041% of 370,000 active | Potency, µM (titrated, usually from 114 µM), hits mostly inhibitors | AID 485294 | P00811; also: nearly all actives have a fitted effect of over 25% in size
#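 20 mM phosphate pH 7.0 + 0.01% (detergent screen) or 0.0001% Triton X-100; 5.3 nM AmpC reagent; cpd preinc 15 min RT; nitrocefin (800 uM stock) to start; A480 q20 s × 4 min; Activity was normalised to no-enzyme and no-compound control wells.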
# Numbers stand for hits; n = inactive; u = inconclusive; x = no result given; [ ] = remark or other dose. Calls follow the shape of the dose curve; as a rule, active = well fitted curve in the direction sought with a large enough effect; inconclusive = small, poorly fitted or top-dose-only effect, or another doubt; inactive = no such curve, though single readings can be large; an effect the other way counts as inactive or inconclusive.
SMILES,Sm TGR block,AmpC inh no detg,AmpC detergent
Cc1ccc2cc(CN(C(=O)c3ccco3)c3cccc(C)c3C)c(=O)[nH]c2c1,13µM,n,n
Nc1ccc(S(=O)(=O)c2ccccc2)nc1,n,n,n
O=C(NCc1ccccc1Cl)C(=O)NCC(c1cccs1)S(=O)(=O)c1ccccc1 (configuration not stated),n,x,n
CN(CC(=O)NCc1ccco1)S(=O)(=O)c1cccc2cccnc12,20µM,n,u
Cc1ccc(S(=O)(=O)NC(C)C(=O)NC2CCCCCC2)cc1 (configuration not stated),n,n,n
Cc1ccc(C)c(C(=O)CSc2nc3cc(C(=O)NC4CCCC4)ccc3c(=O)n2CC2CCCO2)c1 (configuration not stated),n,x,n
CN(C)c1oc(-c2ccco2)nc1S(=O)(=O)c1ccc(Br)cc1,u,n,n
CSc1sc(C(=O)NCC2CC2)cc1S(=O)(=O)C(C)C,n,n,n
COc1cccc(CNC(=O)c2cnc(N3CCCC3)nc2C)c1,n,x,n
Cc1ccc(-c2nn(-c3cccc([N+](=O)[O-])c3)c3c2cnc2ccc(F)cc23)cc1,n,x,n
COC(=O)C(CC(=O)c1ccc(Cl)cc1)c1ccc(C(C)C)cc1 (configuration not stated),n,0.25µM,n
CN(C)S(=O)(=O)c1cccc(NC(=O)COC(=O)c2ccc(Br)o2)c1,n,n,n
O=C(N/N=C/c1ccc([N+](=O)[O-])o1)c1ccc(NS(=O)(=O)c2cccs2)cc1,35.5µM,n,n
COCCn1c(SCC(=O)c2c(C)[nH]c3ccccc23)nc2cc(C(=O)NC(C)C)ccc2c1=O,35µM,x,n
Cc1ccc(-c2nnc3ccccc3c2C(=O)Nc2cccc(C(F)(F)F)c2)cc1,n,x,n
COc1ccccc1/C=C/c1nc(S(=O)(=O)c2ccccc2)c(N(C)C)o1,10µM,n,n
Cc1ccc(CSC2=Nc3ccccc3C3=NC(CCC(=O)NCc4cccs4)C(=O)N23)c(C)c1 (configuration not stated),n,x,n
CN(C)c1ccc(CNC(=O)c2ccccc2NC(=O)c2nsc3ccccc23)cc1,n,x,n
COc1ccc(C(C)C)cc1S(=O)(=O)NCCc1c(C)[nH]c2ccc(C)cc12,n,x,n
COc1ccc(CN2CCN(C(=O)CC(C)C)CC2)c2ccccc12,n,n,n
Cc1ccc(N(C(=O)c2sc(C)nc2C)C(C(=O)NCc2ccco2)c2ccccc2)cc1 (configuration not stated),n,n,n
CCc1cccc(NC(=O)Nc2cccs2)c1,n,16µM,n
O=C1/C(=C/c2ccco2)SC(=S)N1CCC(=O)N1CCCCC1CCO (configuration not stated),22µM,n,n
O=C(NC(=S)NNS(=O)(=O)c1ccccc1)c1ccccc1[N+](=O)[O-],28.2µM,n,n
COc1coc(C(O)C[N+](=O)[O-])cc1=O (configuration not stated),50µM,n,n
SMILES,Sm TGR block,AmpC inh no detg,AmpC detergent
COc1ccc(CNC(=O)c2c3c(nc4ccccc24)C(=O)N(C2CCCCC2)C3)cc1,n,x,n
CCOC(=O)c1ccc(-n2c(CCC(=O)O)ccc2-c2ccc(Br)cc2)cc1,20µM,x,n
Cc1cccc(C)c1Nc1nnc(SCC(=O)c2ccc(Br)s2)s1,n,n,n
Cc1cc2nc(-c3cccc(NC(=O)c4cccc5ccccc45)c3)oc2cc1C,n,x,n
COc1cc2c(cc1OC)CN(C(=O)c1ccc(Br)o1)CC2,40µM,n,n
COc1ccccc1N/C(N)=N/c1nc(CSc2ccc(C)cc2)cc(=O)[nH]1,n,14µM,u
Cc1ccc(C(C)C)c(OCC(=O)Nc2cc(-c3nc4ccccc4[nH]3)ccc2C)c1,n,x,n
O=C(Nc1c2c(nn1-c1ccc(Cl)cc1)CS(=O)(=O)C2)c1cccc(Cl)c1,n,x,n
CCc1cccc(C)c1NC(=O)Cn1ccn(-c2cccc(OC)c2)c(=O)c1=O,n,x,n
CC(C)S(=O)(=O)c1oc(-c2ccc(F)cc2)nc1S(=O)(=O)c1ccccc1,0.89µM,x,n
Cc1cc(C)nc(SCc2nnc(SCC(N)=O)n2Cc2ccco2)n1,n,n,n
O=C(NC(=S)NCc1ccccc1)c1cccs1,79µM,n,n
Cc1cc(C)c(S(=O)(=O)NCCc2cc3ccc(C)cc3[nH]c2=O)c(C)c1,n,x,n
COc1cccc(NC(=O)CSc2nc3ccc(NC(=O)c4cccs4)cc3s2)c1,n,x,n
CCCCN(CC)CCNC(=O)C1CCCN(c2ncnc3onc(C)c23)C1 (configuration not stated),n,x,n
CC(=O)NC(CCS(C)(=O)=O)C(=O)Nc1ccc(Cl)c(Cl)c1 (configuration not stated),n,n,u
Cc1ccc(S(=O)(=O)c2nc(-c3cccs3)oc2SC(C)C)cc1,n,x,n
CCCCn1c(=O)[nH]c(=O)c2c1nc(CN1C(=O)c3ccccc3S1(=O)=O)n2CCC,n,n,n
COC(=O)c1ccccc1NC(=O)Cn1nc(C)c2nn(-c3ccc(Cl)cc3)c(C)c2c1=O,n,x,n
COc1cc(Cl)c(C)cc1NC(=O)C1CCCN(c2ncnc3onc(-c4ccc(F)cc4)c23)C1 (configuration not stated),n,x,n
COc1ccc(C(=O)n2nc(-c3ccco3)nc2NCc2cccs2)cc1OC,20µM,x,n
Cc1ccc(-c2nc(CS(=O)(=O)CC(=O)N3CCCCCC3)c(C)o2)cc1,u,6.31µM,n
COc1ccc(NC(=S)Nc2ccc3nccnc3c2)cc1,31.6µM,n,n
COc1ccc(-c2nc(SCC(=O)NC3CCCC3)c(-c3ccc(C)cc3)[nH]2)cc1OC,n,x,n
Cc1ccc(-c2ccc(CCC(=O)O)n2CC2CCCO2)cc1 (configuration not stated),u,n,u
SMILES,Sm TGR block,AmpC inh no detg,AmpC detergent
O=C(CSc1ncnc2sc3c(c12)CCCC3)c1ccco1,n,n,n
Cc1ccc(-c2ccc(CCC(=O)O)n2-c2cccc(O)c2)cc1,14.1µM,n,n
COc1ccc(NC(=O)CN2C(=O)C3(SCC(=O)N3c3cccc(OC)c3)c3ccccc32)cc1 (configuration not stated),n,x,n
COc1ccc(NC(=S)N/N=C/c2ccc(F)cc2)cc1OC,n,n,n
CCOC(=S)SCC(=O)Nc1nc(C)c(C)s1,n,10µM,n
Cc1cc(C(=O)C(C)Cl)c(C)n1Cc1ccco1 (configuration not stated),28µM,n[11.4 µM],n
CN(CC1CCN(CCc2cccc(C(F)(F)F)c2)CC1)C(=O)c1ccc(F)cc1F,40µM,n,n
CCOc1ccc(OCC)c(NC(=O)CCc2c(C)nc3c(c2C)c(=O)n(C)c(=O)n3C)c1,n,x,n
O=C(NCc1ccc(F)cc1)C1CCCN(c2ncnc3onc(-c4ccc(F)cc4)c23)C1 (configuration not stated),n,x,n
Cc1ccc(Nc2nnc(-c3ccc(C)c(S(=O)(=O)N4CCOCC4)c3)c3ccccc23)c(C)c1,n,x,n
O=C(NCCc1ccccc1)c1cnc2sc(N3CCCCC3)nn2c1=O,n,x,n
Cc1csc(CN(C)C(=O)CC2C(=O)NCCN2Cc2ccc(-c3ccccc3)cc2)n1 (configuration not stated),n,n,n
O=C(NCC1(c2ccccc2)CCCC1)c1ccccc1,n,n,n
COc1ccc(-n2nnnc2S(=O)(=O)CC(=O)N2CCCCC2)cc1,10µM,n,n
O=C(NCCn1cc(SCc2ccc(C(F)(F)F)cc2)c2ccccc21)c1cccs1,n,x,n
Cc1ccc(/C=C2/C(=O)NC(=O)N(Cc3ccc(F)cc3)C2=O)o1,20µM,n,n
